Source: PubChem BioAssay (National Center for Advancing Translational Sciences (NCATS))
An excerpt weighted towards active compounds, which were near 5.7% of everything screened.
DRD3 agonist: qHTS of D3 Dopamine Receptor Agonist: qHTS; D3R DiscoveRx beta-arrestin cells, luminescence, 90 min; D(3) dopamine receptor (Homo sapiens), P35462; AID 652048, 2013; 410,000 compounds, 0.58% hits; max activation, %; in the data active = max activation above about 30%; also: 0% is about no effect
Target sequence (P35462 whole entry, looked up): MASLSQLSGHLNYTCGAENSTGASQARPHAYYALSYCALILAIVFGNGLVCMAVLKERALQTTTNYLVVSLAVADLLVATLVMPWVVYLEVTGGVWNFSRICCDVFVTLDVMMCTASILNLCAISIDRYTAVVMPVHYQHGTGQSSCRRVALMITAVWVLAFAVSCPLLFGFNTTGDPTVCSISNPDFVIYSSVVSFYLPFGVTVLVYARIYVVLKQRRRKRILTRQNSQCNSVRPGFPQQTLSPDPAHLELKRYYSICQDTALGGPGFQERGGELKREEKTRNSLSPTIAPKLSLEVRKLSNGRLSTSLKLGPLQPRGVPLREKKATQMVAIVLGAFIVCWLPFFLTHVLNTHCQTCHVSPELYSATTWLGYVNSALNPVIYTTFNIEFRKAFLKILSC
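Agonist-mode cell screen: cells plated at 1500/well and incubated overnight at 37 °C, then exposed to library compounds for 90 min at 37 °C. Detection reagent was added for 30–60 min at room temperature, and luminescence was read.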
GLP1R inv ag: qHTS of GLP-1 Receptor Inverse Agonists (Inhibition Mode); HEK293 GLP-1R CRE-luciferase, luminescence, 24 h; GLP-1R form is constitutively active; Potency, µM (doses to about 38.3 µM), inactives show at the highest dose activity change, negative = inhibition, hits mostly inhibitors; 410,000 compounds, 1.6% hits; AID 624417, 2012; also: potency is read from the fitted curve at half-maximal effect; % is scaled to controls: 0 for no effect and ±100 for the full control effect; nearly all actives have a fitted effect of over 55% in size
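HEK293 cells stably co-expressing a cAMP-responsive luciferase reporter and constitutively active GLP-1R were seeded, incubated 12 h, then exposed to compounds for 24 h at 37 C. Luminescence was read 12 min after detection reagent; inverse agonists lower signal.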
GLP1R ag: qHTS of GLP-1 Receptor Agonists; 380,000 compounds, 0.007% hits; Potency, µM (titrated, usually from 45.6 µM), for the others: top-dose activation, most hits filed as activators; Glucagon-like peptide 1 receptor (Homo sapiens), P43220; HEK293 GLP-1R CRE-luciferase, luminescence, 4-6 h; cells express a hypersensitive GLP-1R form; also: potency is read from the fitted curve at half-maximal effect; % of control where 0% means no effect
D3 antag: qHTS of D3 Dopamine Receptor Antagonist: qHTS. D(3) dopamine receptor (Homo sapiens), P35462. D3R cells, DiscoveRx beta-arrestin luminescence, antagonist mode; active compounds read low. max response, negative = inhibition, %. 360,000 compounds, 2.5% hits. AID 652054, 2013; in the data active = max response below about -50%; inconclusive = no clear call, values can overlap the other calls; also: % is scaled to controls: 0 for no effect and ±100 for the full control effect
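Cells expressing the human receptor were seeded at 1500 cells/well, incubated overnight at 37 degrees C in 5% CO2, then exposed to library compounds with dopamine controls for 90 minutes at 37 degrees C before luminescent detection.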
GLP1R cytotox: qHTS of GLP-1 Receptor Inverse Agonists: Cytotox Screen; HEK293 cAMP-luciferase reporter cells, luminescence, 24 h; Potency, µM (highest dose often 38.3 µM), inactives show top-dose activity change, negative = inhibition, actives largely listed as inhibitors; 410,000 compounds, 0.13% hits;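 also: loss of luciferase light is scored as toxicity; potency is read from the fitted curve at half-maximal effect; % is scaled to controls: 0 for no effect and ±100 for the full control effect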
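Quantitative HTS format, 1536 wells, 200 cells/uL seeded. Compounds: 23 nL, 24 h, 37 °C. Detection: luciferase reagent, luminescence at 12 min RT; decreased signal taken as cytotoxic.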
ClpP mod: qHTS Assay for Activators of ClpP | Potency, µM (doses to about 57.5 µM), for the others: at the top dose activity change, negative = active | ATP-dependent Clp protease proteolytic subunit (Bacillus subtilis (strain 168)), P80244 | purified B. subtilis ClpP, FRET peptide cleavage, 20 min | AID 651965, 2013 | 340,000 compounds, 1.9% hits; active = well fitted falling curve with a large enough effect; inconclusive = small, poorly fitted or top-dose-only effect; inactive = no such curve, though single readings can be large or run the other way; also: potency is read from the fitted curve at half-maximal effect; the source files actives as falling curves though it sought activators and does not explain the sign; nearly all actives have a fitted effect of over 65% in size
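FRET quenching reversal measured ClpP activation: 10 microg/mL B. subtilis ClpP at pH 8 with the FRET-FV decapeptide, read at 430 nm after 320 nm excitation. The 20-min minus 0-min signal was scaled between DMSO/no-enzyme wells and ADEP (5.8 microM final).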
* hit, by the source's call; ! = not confirmed by another sample; [ ] = remark or other dose. Unless noted, calls follow the shape of the dose curve; as a rule, active = well fitted curve in the direction sought with a large enough effect; inconclusive = small, poorly fitted or top-dose-only effect, or another doubt; inactive = no such curve, though single readings can be large; an effect the other way counts as inactive or inconclusive.

How did CCN1CCN(S(=O)(=O)c2ccc(Cl)c(C(=O)N(CCc3ccccc3)Cc3ccccc3)c2)CC1 do in these assays?
DRD3 agonist: -6; GLP1R inv ag: inconclusive; GLP1R ag: 5%; D3 antag: -10; GLP1R cytotox: inconclusive; ClpP mod: 0%

Results for Cc1cccc(-c2noc(CN(C(=O)C34CC5CC(CC(C5)C3)C4)C(C)C)n2)c1 ?
DRD3 agonist: 4; GLP1R inv ag: -16%; GLP1R ag: -9%; D3 antag: inconclusive; GLP1R cytotox: -8%; ClpP mod: 32µM*

What do the screens show for `Cc1nc2cccnc2n1C1CCN(S(=O)(=O)N(C)C)CC1`?
DRD3 agonist: 3; GLP1R inv ag: -6%; GLP1R cytotox: 13%; ClpP mod: 1%

Results for C1=CC2CC1CC2CN1CCN(Cc2ccccc2)CC1 (centres undefined) ?
DRD3 agonist: -22; GLP1R inv ag: 8%; GLP1R ag: 3%; D3 antag: -53*; GLP1R cytotox: 13%; ClpP mod: -17%

What do the screens show for `O=C1NC(=S)SC1=Cc1cccs1`?
DRD3 agonist: -9; GLP1R inv ag: inconclusive; GLP1R ag: -1%; D3 antag: inconclusive; GLP1R cytotox: inconclusive

How did O=C(COC(=O)c1ccccc1F)Nc1cccnc1Cl do in these assays?
DRD3 agonist: 39*; GLP1R inv ag: 10%; GLP1R ag: 18%; D3 antag: -3; GLP1R cytotox: 17%

Results for Clc1ccc2c(c1)c1cc(Cl)ccc1n2CN1CCOCC1 ?
DRD3 agonist: 2; GLP1R inv ag: 5µM*; GLP1R ag: -4%; D3 antag: 24; GLP1R cytotox: 6%; ClpP mod: -6%

How did C=CCn1c(O)c(N=NC(=S)Nc2cccc(OC)c2)c2ccccc21 do in these assays?
DRD3 agonist: 9; GLP1R inv ag: inconclusive; GLP1R ag: -3%; D3 antag: -14; GLP1R cytotox: inconclusive; ClpP mod: 1%

How did COCCN(CCOC)S(=O)(=O)c1ccc(C(=O)Nc2nnc(C3CC3)o2)cc1 do in these assays?
DRD3 agonist: -14; GLP1R inv ag: 3%; GLP1R ag: -7%; D3 antag: -53*; GLP1R cytotox: -1%; ClpP mod: -1%

What do the screens show for `Cc1ccc2nc(SCC(=O)Nc3cc(C(F)(F)F)ccc3N3CCOCC3)[nH]c2c1`?
DRD3 agonist: -3; GLP1R inv ag: 1.3µM*; GLP1R ag: 17%; D3 antag: -15; GLP1R cytotox: inconclusive; ClpP mod: 1%

Results for Cc1ccc2nc(SCC(=O)c3c[nH]c4ccccc34)[nH]c2c1 ?
DRD3 agonist: -8; GLP1R inv ag: inconclusive; GLP1R ag: 21%; D3 antag: -2; GLP1R cytotox: -15%

Results for COc1ccccc1N1CCN(CCC(=O)Nc2cccc(Cl)c2)CC1 ?
DRD3 agonist: -13; GLP1R inv ag: inconclusive; GLP1R ag: -2%; D3 antag: -124*; GLP1R cytotox: -11%; ClpP mod: -2%

How did COc1ccccc1OCC(=O)Nc1cccc(-c2nnc(-c3ccco3)o2)c1 do in these assays?
DRD3 agonist: -1; GLP1R inv ag: 14%[7.66 µM]; GLP1R ag: 11%; D3 antag: 3; GLP1R cytotox: 16%[7.66 µM]

What do the screens show for `Cc1ccccc1C(=O)N1CCN(c2ccc(NC(=O)CSc3ccc(Cl)cc3)cc2)CC1`?
DRD3 agonist: 6; GLP1R inv ag: 7.1µM*; GLP1R ag: -3%; D3 antag: 9; GLP1R cytotox: -7%; ClpP mod: -3%
